Compound activity from PubChem.
Tau fibril FP – inhibitors of human tau fibril formation; P10636; K18 P301L tau heparin fibrillization, Alexa594 FP, 6 h; Potency, µM (doses to about 57.7 µM), inactives show at the top dose activity, negative = inhibition, hits mostly inhibitors; 280,000 tested, 0.39% active; further: potency means the concentration at half of the fitted maximal effect; nearly all actives have a fitted effect of over 55% in size
Target sequence (P10636 561-689 P618L limits assumed): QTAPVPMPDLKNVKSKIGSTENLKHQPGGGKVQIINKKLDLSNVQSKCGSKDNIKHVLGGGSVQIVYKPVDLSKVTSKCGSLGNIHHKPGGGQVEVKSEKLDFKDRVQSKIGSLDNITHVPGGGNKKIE
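Heparin (20 uM) drove fibril formation of recombinant tau K18 P301L, 15 uM unlabeled with 0.24 uM Alexa 594 label, for 6 hr at 37 C in 100 mM sodium acetate pH 7. Fluorescence polarization (555/632 nm) read 1 hr after 30 uM ThT.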
KDM4E inh – inhibitors of human JMJD2E histone demethylase; Potency, µM (highest dose often 57.1 µM), for inactives: top-dose activity change, negative = inhibition, hits mostly inhibitors; 230,000 tested, 1.6% active; JMJD2E catalytic domain, FDH-coupled NADH fluorescence (FDH is formaldehyde dehydrogenase); B2RXH2; AID 2147; active means well fitted inhibition curve with a large enough effect, not every such curve was filed as active; inconclusive means small, poorly fitted or top-dose-only effect, or another doubt; inactive means no such curve, though single readings can be large or run the other way;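 further: potency means the concentration at half of the fitted maximal effect; 0% = wells with enzyme and -100% = buffer wells without enzyme; nearly all actives have a fitted effect of over 50% in size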
Target sequence (B2RXH2 1-337 limits assumed): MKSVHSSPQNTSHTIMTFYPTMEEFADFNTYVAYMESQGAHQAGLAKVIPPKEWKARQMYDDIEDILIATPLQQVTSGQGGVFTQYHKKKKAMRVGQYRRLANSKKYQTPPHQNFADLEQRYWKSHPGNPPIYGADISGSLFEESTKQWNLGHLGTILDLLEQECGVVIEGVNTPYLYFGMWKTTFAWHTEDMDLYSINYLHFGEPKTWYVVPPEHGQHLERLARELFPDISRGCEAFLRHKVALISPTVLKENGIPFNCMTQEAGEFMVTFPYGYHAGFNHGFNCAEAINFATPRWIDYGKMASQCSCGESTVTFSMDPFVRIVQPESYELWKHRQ
Tau ThT inhib – blocks human tau fibril formation measured by thioflavin T | 270,000 tested, 2.1% active | recombinant tau K18 P301L, heparin-induced fibrillization, ThT fluorescence | Potency, µM (doses to about 57.4 µM), for inactives: top-dose activity, negative = inhibition, actives largely listed as inhibitors | P10636; further: potency means the concentration at half of the fitted maximal effect; nearly all actives have a fitted effect of over 55% in size
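Fibril formation assay: tau K18 P301L at 15 uM with trace Alexa 594 label, heparin inducer 20 uM, pH 7 sodium acetate buffer, 37 C for 6 hr; endpoint ThT signal.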
Tau fluor cs – counter-screen for tau fibril formation inhibitors | tau K18 P301L (four-repeat tau fragment) Alexa594 fluorescence, heparin fibrillization | Potency, µM (series often up to 57.7 µM), without a hit: at the top dose activity change, negative = decrease | 280,000 tested, 0.93% active | AID 1463; further: potency means the concentration at half of the fitted maximal effect; nearly all actives have a fitted effect of over 55% in size
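Human K18 P301L tau (15 uM unlabeled plus 0.24 uM Alexa 594-labeled, final) in 100 mM sodium acetate pH 7 was mixed with compound and 20 uM heparin and incubated 6 hr at 37 C.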
Coupling enz – inhibits coupling enzyme system, counter-screen for aldolase hits. coupling enzyme system counterscreen, AmpLite Red fluorescence. 290,000 tested, 0.67% active. activity change, negative = inhibition, % at 58.2 µM, hits read low; in the data active means activity change below about -30%
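Fluorescence at 525 nm excitation and 598 nm emission measured inhibition of the coupled detection system without aldolase. Compounds (at 57.5 uM final) were preincubated 10 min at room temperature with coupling enzyme reagent before a 20 min substrate/AmpLite Red step.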
* = called active by the depositor; ? = inconclusive; . = not tested or not shown; [ ] = another dose, or the depositor's remark. An excerpt weighted towards active compounds, which were near 3% of everything screened. Unless noted, the call rests on the fitted dose curve; in most records, active means well fitted curve in the direction sought with a large enough effect; inconclusive means small, poorly fitted or top-dose-only effect, or another doubt; inactive means no such curve, though single readings can be large; an effect the other way counts as inactive or inconclusive. Unless noted, on the % scale 0 is the no-effect control and ±100 the full control effect.

SMILES | Tau fibril FP | KDM4E inh | Tau ThT inhib | Tau fluor cs | Coupling enz
Cc1ccc(/C=N/NC(=O)c2cccc(S(=O)(=O)Nc3ccccc3Cl)c2)s1 | -8.9% | ? | -14.0% | ? | -33.6*
Cc1ccc(S(=O)(=O)N2CCc3cc(C(=O)Nc4c(F)cccc4F)ccc32)cc1 | -1.0% | . | 7.9% | 1.5% | .
O=[N+]([O-])c1ccc(Sc2cccc3cccnc23)c([N+](=O)[O-])c1 | -6.4% | 10.3% | ? | ? | -46.6*
NC(=O)C1CCN(c2oc(-c3ccccc3F)nc2S(=O)(=O)c2ccc(Cl)cc2)CC1 | -4.2% | -1.8% | ? | -3.0% | 2.3
O=Cc1ccccc1-n1cccn1 | -10.1% | -1.5% | -2.3% | -1.7% | -0.5
COc1ccccc1Nc1nc(-c2sc(NC(=O)c3ccco3)nc2C)cs1 | 10.7% | -10.9% | 3.55µM* | ? | -4.7
Cc1cc(O)c(C(C)C)cc1N=Cc1ccccc1O | 8.91µM* | -31.1% | 3.55µM* | ? | -50.6*
c1ccc(Nc2c(-c3c[nH]c4ccccc34)nc3ccccn23)cc1 | ? | . | ? | 12.6µM*[quencher] | .
N=C1/C(=C/c2ccc(Br)o2)C(=O)N=C2SC(CC(=O)N3CCCC3)=NN12 | . | . | . | . | 13.4
NC(=O)C1CCN(C2=C(NS(=O)(=O)c3ccc(Cl)cc3)C(=O)c3ccccc3C2=O)CC1 | ? | -25.5% | 15.8µM* | ? | -30.2*
CC(C)C[C@H](NC(=O)[C@H](CC(C)C)NC(=O)[C@@H](Cc1c[nH]c2ccccc12)NC(=O)[C@H](Cc1ccccc1)NC(=O)[C@@H](Cc1c[nH]c2ccccc12)NC(=O)[C@H](CCC(N)=O)NC(=O)[C@H](CCC(N)=O)NC(=O)[C@@H]1CCCN1C(=O)[C@H](CCCCN)NC(=O)[C@@H]1CCCN1C(=O)[C@H](N)CCCN=C(N)N)C(N)=O | . | . | . | . | -0.7
Nc1nc(-c2cccs2)c(NC(=O)c2ccccc2)s1 | ? | -4.7% | 14.1µM* | ? | 2.8
CC(=O)Nc1ccccc1-c1nc2ccccc2n(CC(=O)c2ccc(Br)cc2)c1=O | 3.4% | . | -10.4% | -9.6% | .
CCOC(=O)c1ccc(N2NC(=O)/C(=C/c3ccc(OC(=O)c4ccco4)c(OC)c3)C2=O)cc1 | 8.7% | -4.9% | 22.4µM* | ? | 6.3
Cc1nc(N2CCN(C(=O)c3ccco3)CC2)c(C#N)c2c1CCCC2 | . | . | . | . | -2.3
COc1ccc(-c2coc3cc(O)ccc3c2=O)c(OC)c1O | 1.7% | ? | -9.7% | -9.0% | 1.2
CC(=O)c1ccc(N2CCC(c3cc(-c4ccc(Cl)cc4Cl)n[nH]3)CC2)c([N+](=O)[O-])c1 | ? | -11.8% | 12.6µM* | ? | -6.5
Cc1ccc(NS(=O)(=O)c2ccc3[nH]c(=O)c(=O)[nH]c3c2)cc1Cl | 6.9% | -3.8% | 4.5% | 0.0% | -2.2
CC(C)C(=O)N(c1cc2sc(=O)oc2c2ccccc12)S(=O)(=O)c1cccs1 | ? | 10µM* | 15.8µM* | ? | -15.7
CN(C)S(=O)(=O)c1ccc(Cl)c(C(=O)Nc2nc3ccccc3[nH]2)c1 | -1.8% | -4.5% | -0.5% | -2.9% | -0.6
CC(=O)NC(c1ccccc1)c1cc(Cl)c2cccnc2c1O (configuration not stated) | . | . | . | . | -5.9
CC(C)OCCCNC(=O)c1cc2c(-c3ccc(Cl)cc3)nn(C)c2s1 | -0.4% | . | -3.4% | -12.2% | .
COC(=O)[C@H](Cc1ccccc1)NC(=O)O[C@@H]1C(=O)c2ccc(OC)cc2O[C@H]1c1ccc2c(c1)OCO2 | -4.3% | -2.3% | 1.3% | -7.0% | -1.3
CCCC1=NN2C(=N)/C(=C\c3cc(C)n(Cc4ccccc4)c3C)C(=O)N=C2S1 | 4.4% | ? | -18.1% | -12.8% | 13.1
N=C1/C(=C/c2cccs2)C(=O)N=C2SN=C(SCc3ccccc3)N12 | 2.8% | 2.9% | 17.8µM* | ? | 8.9
SMILES | Tau fibril FP | KDM4E inh | Tau ThT inhib | Tau fluor cs | Coupling enz
CC(C)=CCC/C(C)=C/CC/C(C)=C/CC/C(C)=C/C(=O)O | . | . | . | . | 12.0
Cc1cccc(N=Nc2c(C)nn(-c3ccccc3)c2N)c1C | 7.6% | -2.6% | 7.08µM* | ? | -2.9
Cc1[nH]n(-c2ccccc2)c(=O)c1N=Nc1ccccc1C(=O)O | . | . | . | . | 0.1
O=C1Nc2ccccc2/C1=N\N=C\c1ccc(O)c(O)c1 | -2.7% | 7.94µM* | 4.47µM* | ? | -8.7
COc1ccccc1N1C(=O)Cc2ccccc2C1=O | . | . | . | . | -2.8
CC1CCCN(C2=C(NS(=O)(=O)c3ccc(Cl)cc3)C(=O)c3ccccc3C2=O)C1 (configuration not stated) | -3.0% | -1.7% | ? | -4.1% | -40.0*
NC(=O)C1CCCN1C(=O)C(Cc1cnc[nH]1)NC(=O)C1CCC(=O)N1 (configuration not stated) | . | . | . | . | -5.5
O=C(N/N=C1/C(=O)c2cccc3cccc1c23)c1ccc(Cl)cc1 | 9.1% | -0.4% | 4.47µM* | -19.2% | -0.2
CCN(CC)CC(=O)Nc1ccc2c(c1)Nc1ccccc1CC2 | 4.5% | -7.8% | ? | 15.8µM*[quencher] | -8.1
CC(/C=C1\SC(=S)N(CC(=O)N2CCN(c3ccccc3)CC2)C1=O)=C\c1ccccc1 | 2.2% | 4.5% | ? | -22.2% | 4.5
Cc1ccccc1N1CC(=O)N(c2ccccc2C)CC1=O | -0.5% | 4.0% | -10.9% | -7.0% | -0.6
CCCN=C(C)C1=C(O)c2ccccc2C1=O | 0.4% | -0.3% | 2.5% | -7.3% | -1.2
CCOc1cc(N(CC)CC)ccc1/C=C(/C#N)c1nc2ccccc2[nH]1 | 11.0% | 11.3% | ? | 10µM*[quencher] | -0.8
CC(=O)OCCNc1cc(SCc2ccco2)c2nonc2c1[N+](=O)[O-] | ? | ? | 7.08µM* | 7.94µM*[quencher] | -10.4
CC(C)Cn1cc(NC(=O)NCc2cccc(Cl)c2)c2ccccc2c1=O | 8.9% | . | -6.0% | -25.4% | .
CN(Cc1ccco1)c1ccnc(-c2ccoc2)n1 | ? | 25.1µM* | 22.4µM* | ? | 0.5
CCC1=NN2C(=N)/C(=C/c3c(C)nn(-c4ccccc4)c3Cl)C(=O)N=C2S1 | -3.1% | -5.1% | -11.9% | 10.6% | 6.6
CCNC(=S)N/N=C1\C(=O)c2cccc3cccc1c23 | 8.2% | -2.0% | ? | -20.8% | 0.4
COc1ccccc1N=C1SC(C(=O)Nc2cccc(Cl)c2Cl)C(N)=C1C(N)=O (configuration not stated) | ? | -6.2% | 25.1µM* | 17.8µM*[quencher] | 0.3
CN(C)CCCOc1ccc2c(c1)Sc1ccccc1CC2=O | 0.1% | -1.2% | 1.4% | 1.7% | -66.4*
CN=c1scc(-c2cccs2)n1/N=C/c1ccc(O)c(O)c1O | ? | 14.1µM* | 12.6µM* | 20µM*[quencher] | -16.1
Cc1ccc(C(=O)NC(=S)N2CCN(c3ccc([N+](=O)[O-])cc3)CC2)cc1 | -9.8% | -3.9% | -15.2% | -2.4% | 0.1
O=[N+]([O-])c1c(NCCCO)cc(N2CCCCCC2)c2nonc12 | . | . | . | . | -3.2
COc1ccc2c(c1)CC(C(=O)NCCc1ccc(S(N)(=O)=O)cc1)CO2 (configuration not stated) | 0.1% | . | -6.3% | -1.7% | .
CSc1ccc(C2NC(=O)c3c(sc4c3CCN(C)C4)N2)cc1 (configuration not stated) | 1.5% | -3.3% | -5.4% | -8.2% | -16.1
O=[N+]([O-])c1ccccc1/C=N/OCc1ccccc1 | . | . | . | . | -1.7
